# According to the supplement of paper PMC4466140:
# Assays:
# Assay in all cases: SPOT peptide array binding signal intensity (averaged, normalized) (arbitrary units (background-subtracted, floor 0; scale differs between SH3 domains)); higher = stronger binding of the SH3 domain to the peptide
# AgAbp1 = molecular target: AgAbp1
# Method in brief: (§1)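 Four yeast species supplied the SH3 domains, which were expressed as GST fusions in E. coli BL21(DE3) and purified on glutathione Sepharose. Incubation with cellulose membranes carrying synthetic 15-mer peptides, cysteines exchanged for serines, ran overnight at 4°C at 10 μg/ml in TBS-based blocking buffer. Binding signal is reported as normalized, background-subtracted spot intensity averaged over replicates, in arbitrary units not shared between domains.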
# AgBbc1 = molecular target: AgBbc1
# Method in brief: as §1
# AgBem1-D1 = molecular target: AgBem1-D1
# Method in brief: as §1
# AgBzz1-D1 = molecular target: AgBzz1-D1
# Method in brief: as §1
# AgBzz1-D2 = molecular target: AgBzz1-D2
# Method in brief: as §1
# AgCyk3 = molecular target: AgCyk3
# Method in brief: as §1
# AgFus1 = molecular target: AgFus1
# Method in brief: as §1
# AgHof1 = molecular target: AgHof1
# Method in brief: as §1
# AgHse1 = molecular target: AgHse1
# Method in brief: as §1
# AgLsb1 = molecular target: AgLsb1
# Method in brief: as §1
# AgLsb4 = molecular target: AgLsb4
# Method in brief: as §1
# AgMyo5 = molecular target: AgMyo5
# Method in brief: as §1
# AgNbp2 = molecular target: AgNbp2
# Method in brief: as §1
# AgRvs167 = molecular target: AgRvs167
# Method in brief: as §1
# AgSho1 = molecular target: AgSho1
# Method in brief: as §1
# AgSla1-D1-D2 = molecular target: AgSla1-D1-D2
# Method in brief: as §1
# AgSla1-D3 = molecular target: AgSla1-D3
# Method in brief: as §1
# CaAbp1-D1 = molecular target: CaAbp1-D1
# Method in brief: as §1
# CaAbp1-D2 = molecular target: CaAbp1-D2
# Method in brief: as §1
# CaBbc1 = molecular target: CaBbc1
# Method in brief: as §1
# CaBem1-D1 = molecular target: CaBem1-D1
# Method in brief: as §1
# CaBzz1-D1 = molecular target: CaBzz1-D1
# Method in brief: as §1
# CaBzz1-D2 = molecular target: CaBzz1-D2
# Method in brief: as §1
# CaCyk3 = molecular target: CaCyk3
# Method in brief: as §1
# CaFus1 = molecular target: CaFus1
# Method in brief: as §1
# CaHof1 = molecular target: CaHof1
# Method in brief: as §1
# CaHse1 = molecular target: CaHse1
# Method in brief: as §1
# CaLsb1 = molecular target: CaLsb1
# Method in brief: as §1
# CaLsb4 = molecular target: CaLsb4
# Method in brief: as §1
# CaMyo5 = molecular target: CaMyo5
# Method in brief: as §1
# CaNbp2 = molecular target: CaNbp2
# Method in brief: as §1
# CaRvs167 = molecular target: CaRvs167
# Method in brief: as §1
# CaRvs167-3 = molecular target: CaRvs167-3
# Method in brief: as §1
# CaSho1 = molecular target: CaSho1
# Method in brief: as §1
# CaSla1-D1-D2 = molecular target: CaSla1-D1-D2
# Method in brief: as §1
# CaSla1-D3 = molecular target: CaSla1-D3
# Method in brief: as §1
# ScAbp1 = molecular target: ScAbp1
# Method in brief: as §1
# ScBbc1 = molecular target: ScBbc1
# Method in brief: as §1
# ScBem1-D1 = molecular target: ScBem1-D1
# Method in brief: as §1
# ScBzz1-D1 = molecular target: ScBzz1-D1
# Method in brief: as §1
# ScBzz1-D2 = molecular target: ScBzz1-D2
# Method in brief: as §1
# ScCyk3 = molecular target: ScCyk3
# Method in brief: as §1
# ScFus1 = molecular target: ScFus1
# Method in brief: as §1
# ScHof1 = molecular target: ScHof1
# Method in brief: as §1
# ScHse1 = molecular target: ScHse1
# Method in brief: as §1
# ScLsb1 = molecular target: ScLsb1
# Method in brief: as §1
# ScLsb2 = molecular target: ScLsb2
# Method in brief: as §1
# ScLsb3 = molecular target: ScLsb3
# Method in brief: as §1
# ScLsb4 = molecular target: ScLsb4
# Method in brief: as §1
# ScMyo3 = molecular target: ScMyo3
# Method in brief: as §1
# ScMyo5 = molecular target: ScMyo5
# Method in brief: as §1
# ScNbp2 = molecular target: ScNbp2
# Method in brief: as §1
# ScPex13 = molecular target: ScPex13
# Method in brief: as §1
# ScRvs167 = molecular target: ScRvs167
# Method in brief: as §1
# ScSho1 = molecular target: ScSho1
# Method in brief: as §1
# ScSla1-D1-D2 = molecular target: ScSla1-D1-D2
# Method in brief: as §1
# ScSla1-D3 = molecular target: ScSla1-D3
# Method in brief: as §1
# SpAbp1-D1 = molecular target: SpAbp1-D1
# Method in brief: as §1
# SpBbc1 = molecular target: SpBbc1
# Method in brief: as §1
# SpBzz1-D1 = molecular target: SpBzz1-D1
# Method in brief: as §1
binder,measurement,setting,value
ILARAILTIPRVLDK,SPOT peptide array binding signal intensity,AgAbp1,2
same,SPOT peptide array binding signal intensity,AgBbc1,50
same,SPOT peptide array binding signal intensity,AgBem1-D1,162
same,SPOT peptide array binding signal intensity,AgBzz1-D1,107
same,SPOT peptide array binding signal intensity,AgBzz1-D2,121
same,SPOT peptide array binding signal intensity,AgCyk3,11
same,SPOT peptide array binding signal intensity,AgFus1,1100
same,SPOT peptide array binding signal intensity,AgHof1,34.5
same,SPOT peptide array binding signal intensity,AgHse1,500
same,SPOT peptide array binding signal intensity,AgLsb1,1.5
same,SPOT peptide array binding signal intensity,AgLsb4,1390
same,SPOT peptide array binding signal intensity,AgMyo5,1
same,SPOT peptide array binding signal intensity,AgNbp2,279
same,SPOT peptide array binding signal intensity,AgRvs167,12
same,SPOT peptide array binding signal intensity,AgSho1,516
same,SPOT peptide array binding signal intensity,AgSla1-D1-D2,58
same,SPOT peptide array binding signal intensity,AgSla1-D3,12
same,SPOT peptide array binding signal intensity,CaAbp1-D1,30
same,SPOT peptide array binding signal intensity,CaAbp1-D2,20
same,SPOT peptide array binding signal intensity,CaBbc1,68.5
same,SPOT peptide array binding signal intensity,CaBem1-D1,33.5
same,SPOT peptide array binding signal intensity,CaBzz1-D1,625
same,SPOT peptide array binding signal intensity,CaBzz1-D2,247
same,SPOT peptide array binding signal intensity,CaCyk3,35
same,SPOT peptide array binding signal intensity,CaFus1,1530
same,SPOT peptide array binding signal intensity,CaHof1,2.25
same,SPOT peptide array binding signal intensity,CaHse1,130
same,SPOT peptide array binding signal intensity,CaLsb1,2.25
same,SPOT peptide array binding signal intensity,CaLsb4,62.5
same,SPOT peptide array binding signal intensity,CaMyo5,12.5
same,SPOT peptide array binding signal intensity,CaNbp2,290
same,SPOT peptide array binding signal intensity,CaRvs167,99.3
same,SPOT peptide array binding signal intensity,CaRvs167-3,854
same,SPOT peptide array binding signal intensity,CaSho1,1420
same,SPOT peptide array binding signal intensity,CaSla1-D1-D2,15
same,SPOT peptide array binding signal intensity,CaSla1-D3,118
same,SPOT peptide array binding signal intensity,ScAbp1,6
same,SPOT peptide array binding signal intensity,ScBbc1,3.5
same,SPOT peptide array binding signal intensity,ScBem1-D1,8
same,SPOT peptide array binding signal intensity,ScBzz1-D1,41.5
same,SPOT peptide array binding signal intensity,ScBzz1-D2,299
same,SPOT peptide array binding signal intensity,ScCyk3,70
same,SPOT peptide array binding signal intensity,ScFus1,1530
same,SPOT peptide array binding signal intensity,ScHof1,0.5
same,SPOT peptide array binding signal intensity,ScHse1,1470
same,SPOT peptide array binding signal intensity,ScLsb1,11.5
same,SPOT peptide array binding signal intensity,ScLsb2,55
same,SPOT peptide array binding signal intensity,ScLsb3,117
same,SPOT peptide array binding signal intensity,ScLsb4,5
same,SPOT peptide array binding signal intensity,ScMyo3,≤ 0
same,SPOT peptide array binding signal intensity,ScMyo5,≤ 0
same,SPOT peptide array binding signal intensity,ScNbp2,305
same,SPOT peptide array binding signal intensity,ScPex13,59.2
same,SPOT peptide array binding signal intensity,ScRvs167,4.83
same,SPOT peptide array binding signal intensity,ScSho1,1560
same,SPOT peptide array binding signal intensity,ScSla1-D1-D2,145
same,SPOT peptide array binding signal intensity,ScSla1-D3,18
same,SPOT peptide array binding signal intensity,SpAbp1-D1,7.5
same,SPOT peptide array binding signal intensity,SpBbc1,56.5
same,SPOT peptide array binding signal intensity,SpBzz1-D1,553
